PubChem BioAssay (NCATS)
Inconclusive results are not listed. Active and inactive are the calls of the source. Calls follow the shape of the dose curve; as a rule, active = well fitted inhibition curve with a large enough effect; inconclusive = small, poorly fitted or top-dose-only effect; inactive = flat fitted curve, though single readings scatter.

Molecular target: Glutathione peroxidase 1 (Homo sapiens) (UniProt P07203)
Assay: Primary qHTS Assay for Inhibitors of Recombinant Selenoprotein Glutathione Peroxidase 1 (GPX1) (AID 1845191); also: nearly all actives have a fitted effect of over 65% in size
Settings: recombinant GPX1, GR-coupled NADPH fluorescence, 15 min; series mostly up to 48.8 µM; activity, negative = inhibition: at the top concentration
Method in brief: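 GR-coupled assay: compounds preincubated 30 min at room temperature with GPX1, then reaction started with CHP; final 10 nM GPX1, 1 mM GSH, 0.5 mM CHP, 0.5 mM NADPH, 100 nM GR, 0.01% BSA, pH 7.5 Tris buffer. NADPH fluorescence (340/450 nm) read at 0 and 15 min.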
% is scaled to controls: 0 for no effect and ±100 for the full control effect.

Chain of Glutathione peroxidase 1 (Homo sapiens) (P07203 whole entry, looked up): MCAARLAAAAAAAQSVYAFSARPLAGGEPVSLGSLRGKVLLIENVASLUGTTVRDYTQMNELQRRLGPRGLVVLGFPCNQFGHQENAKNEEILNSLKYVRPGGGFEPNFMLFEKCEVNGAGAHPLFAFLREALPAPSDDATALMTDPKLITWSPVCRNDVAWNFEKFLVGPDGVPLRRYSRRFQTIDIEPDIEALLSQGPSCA

SMILES | outcome | activity, negative = inhibition | Potency
COC1CC(OC2CCC3(C)C(=CCC4C3CCC3(C)C(C(C)OC5OC(COC6OC(CO)C(O)C(O)C6O)C(O)C(O)C5O)CCC43O)C2)OC(C)C1OC1OC(C)C(O)C(OC)C1O (centres undefined) | inactive [at 15.3 µM] |  | 
C[C@@]1(C(=O)O)CC[C@]2(C)CC[C@]3(C)C4=CC(=O)c5cc(O)c(O)cc5[C@]4(C)CC[C@@]3(C)[C@@H]2C1 |  | -8.43% [at 27.7 µM] (inactive) | 
COC(=O)C12C(=O)C(C)(O)C(=O)C1(C)C(C)=CC1C34CCC(OC3=O)C(C)(CO)C4CCC12C (centres undefined) | inactive [at 27.7 µM] |  | 
CC(C)=C1CC[C@]23CO[C@H](C2)[C@@](O)(C(=O)O)CCC13 (some centres undefined) |  | 4.15% (inactive) | 
COC1CC(OC2CCC3(C)C(CCC4C3CCC3(C)C(C5=CC(=O)OC5)C(OC(C)=O)CC43O)C2)OC(C)C1OC1OC(CO)C(O)C(O)C1O (centres undefined) | inactive [at 15.3 µM] |  | 
COC1CC(=O)C23C(=O)NC(CC(C)C)C2C(C)=C(C)C(OO)C3/C=C(\C)CCC(O)C1O (centres undefined) | inactive [at 27.7 µM] |  | 
COc1c(C(C)C)cc2c(c1O)[C@@]1(C(=O)O)CCCC(C)(C)C1CC2 (some centres undefined) | inactive [at 27.7 µM] |  | 
CC1C/C=C/C(O)C(O)CC/C=C/c2cc(O)cc(O)c2C(=O)O1 (centres undefined) | inactive [at 27.7 µM] |  | 
C=CC(C)(O)CC/C=C(\C)C(=O)O[C@H]1[C@H](O)[C@@H](CO)O[C@@H](OC(=O)[C@]23CCC(C)(C)CC2C2=CCC4[C@@]5(C)CC[C@H](O[C@@H]6O[C@H](CO[C@@H]7OC[C@H](O)[C@H](O)[C@H]7O[C@@H]7OC[C@@H](O)[C@H](O)[C@H]7O)[C@@H](O)[C@H](O)[C@H]6O)C(C)(C)C5CC[C@@]4(C)[C@]2(C)CC3)[C@@H]1OC1OC(C)C(O[C@@H]2OC[C@@H](O)[C@H](O[C@@H]3OC[C@@H](O)[C@H](O)[C@H]3O)[C@H]2O)C(O)C1O (some centres undefined) | inactive [at 9.52 µM] |  | 
COC1C(O)C(OC2CCC3(C=O)C(CCC4C3CCC3(C)C(C5=CC(=O)OC5)CCC43O)C2)OC(C)C1OC1OC(CO)C(O)C(O)C1O (centres undefined) | inactive [at 15.3 µM] |  | 
COC1CC(O[C@H]2CC[C@@]3(C)C(=CCC4C3C(O)[C@@H](O)[C@]3(C)[C@@H](C(C)=O)CC[C@]43O)C2)OC(C)C1OC1CC(OC)C(OC2OC(C)C(O)C(O)C2O)C(C)O1 (some centres undefined) |  | -3.25% [at 15.3 µM] (inactive) | 
CC(N)Cc1c[nH]c2ccccc12 (centres undefined) | inactive |  | 
CC(C)(C)c1cc(C(C)(C)C)c2c(c1)C(O)(C(F)(F)F)C(=O)O2 (centres undefined) | inactive |  | 
CC[C@H]1CN2CC[C@H]1C[C@@H]2[C@@H](O)c1ccnc2ccc(OC)cc12 |  |  | inactive
C=C(C)[C@H]1O[C@H]2CC[C@@]3(C)[C@@](O)(CC[C@H]4[C@@H]5OC(C)(C)[C@H]6C[C@@H]7C(=C)Cc8c(Cl)cc9[nH]c(c5c9c8[C@@]76O)[C@@]43C)[C@]23O[C@@H]3[C@H]1O |  | -16.8% [at 15.3 µM] (inactive) | 
COC1C(O)C(C)OC(OC2C(CO)O[C@@H](O[C@@H]3CC4CCC5C(CC[C@]6(C)[C@@H](C7=CC(=O)OC7)CC[C@]56O)[C@@]4(C)[C@H](O)C3)C(O)C2O)C1O (some centres undefined) |  | -10.2% [at 15.3 µM] (inactive) | 
CCc1[nH]c2ccc(OC)cc2c1CCN(C)C |  | -7.33% (inactive) | 
CCC1NC(=O)C2C(Cl)C(Cl)CN2C(=O)C(C(C)O)NC(=O)CC(c2ccccc2)NC(=O)C(CO)NC1=O (centres undefined) |  | 2.7% [at 15.3 µM] (inactive) | 
CC(=O)OC1CC(O)C2(C)C(CC(OC(C)=O)C3(C)C2CCC2(C)C(c4ccoc4)C(=O)C4OC423)C1(C)C (centres undefined) | inactive [at 27.7 µM] |  | 
CN1CCCC1CCOC(c1cc2nccc(C(=O)O)c2[nH]1)c1ccccc1Cl (centres undefined) |  | -14% (inactive) | 

SMILES | outcome | activity, negative = inhibition | Potency
Cc1c(Cl)cccc1S(=O)(=O)Nc1nc(CC(=O)N2CCN(C)CC2)cs1 |  | -3.02% (inactive) | 
CC(=O)OC1CC(O)C(C)(C)C2CC(OC(C)=O)C3(C)C(CCC4(C)C(c5ccoc5)C(=O)C5OC543)C12C (centres undefined) |  | -0.548% [at 27.7 µM] (inactive) | 
COC1=CC(=O)O[C@@H](CCc2ccccc2)C1 | inactive |  | 
CC1=C2C[C@H]3[C@@H](CC=C4C[C@@H](O)CC[C@@]43C)[C@@H]2CC[C@]12O[C@@H]1C[C@H](C)CN[C@H]1[C@H]2C | inactive |  | 
CC(C)(O)[C@H]1O[C@H]2CC[C@@]3(C)[C@@](O)(CC[C@H]4Cc5c([nH]c6ccccc56)[C@@]43C)C2=CC1=O |  | -21.2% [at 27.7 µM] (inactive) | 
OCCCCC#Cc1cncc(OC[C@@H]2CCN2)c1 |  | 4.06% (inactive) | 
C[C@]12CC[C@@H](O)C[C@H]1CC[C@@H]1[C@@H]2CC[C@]2(C)C(=O)CC[C@@H]12 |  | -9.72% (inactive) | 
CC(=O)OC12C(O)C(C)C3(O)C4C=C(C)C(=O)C4CC(CO)=CC3C1C2(C)C (centres undefined) |  | -7.64% [at 27.7 µM] (inactive) | 
COc1ccccc1CN[C@H]1C2CCN(CC2)[C@H]1C(c1ccccc1)c1ccccc1 |  | -5.26% (inactive) | 
CCCCCCn1c(=O)c(C(=O)Nc2ccc(C(=O)OCCC)cc2)c(O)c2ccccc21 | inactive [at 9.52 µM] |  | 
COC1=CC(=O)O[C@@H](/C=C/c2ccccc2)C1 | inactive |  | 
CCCN1CCO[C@H]2c3cc(O)ccc3OC[C@@H]21 | inactive |  | 
COc1cc(C(=O)O[C@H]2[C@@H]3C=CO[C@@H](O[C@@H]4O[C@H](CO)[C@@H](O)[C@H](O)[C@H]4O)[C@@H]3[C@@]3(CO)O[C@@H]23)ccc1O | inactive [at 27.7 µM] |  | 
CCN1C[C@]2(COC)[C@H](O)C[C@H](OC)[C@]34[C@@H]5C[C@]6(O)[C@H](OC(=O)c7ccccc7)[C@@H]5[C@@](O)([C@H]([C@H](OC)[C@H]23)[C@@H]14)[C@@H](O)[C@@H]6OC |  | -5.85% [at 27.7 µM] (inactive) | 
C[C@H](NC(=O)Cc1cc(F)cc(F)c1)C(=O)N[C@@H]1N=C(c2ccccc2)c2ccccc2N(C)C1=O |  | -8.95% (inactive) | 
C1=C2CCCN[C@H]2[C@@H]2C[C@H]1[C@H]1CCCCN1C2 |  | 4.81% (inactive) | 
C[C@@H]1C(=O)O[C@H]2[C@H](O)[C@@]34[C@@H]5OC(=O)[C@@]3(O[C@@H]3OC(=O)[C@@H](O)[C@@]34[C@H](C(C)(C)C)[C@H]5O)[C@@]12O | inactive [at 27.7 µM] |  | 
COC(=O)C1(C)CCC(O)C2(C)c3cc(O)c(C(C)C)cc3C(O)C(OC(C)=O)C12 (centres undefined) |  | -14.9% [at 27.7 µM] (inactive) | 
CN1C(=O)c2ccccc2NC(=O)[C@]12O[C@@H]2c1ccccc1 |  | -10.7% (inactive) | 
